Results filed as inconclusive are left out. Entries that show only a call come without a potency. Activity calls are given as the source filed them. The call rests on the fitted dose curve; in most records, active means well fitted inhibition curve with a large enough effect; inconclusive means small, poorly fitted or top-dose-only effect; inactive means flat fitted curve, though single readings scatter.
Potency means the concentration at half of the fitted maximal effect.

The nature of the assay: P-glycoprotein substrates identified in KB-8-5-11 adenocarcinoma cell line, qHTS therapeutic library screen (AID 1346987). Further: nearly all actives have a fitted effect of over 65% in size. Conditions: KB-8-5-11 (P-gp overexpressing) viability, CellTiter-Glo, 72 h; series mostly up to 44.5 µM. The method, boiled down: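 KB-8-5-11, a colchicine-selected P-gp-overexpressing KB-3-1 subline, was grown without colchicine for the assay. Cells were seeded at 500 cells/well, dosed in concentration-response and incubated 72 h at 37 degree C, 5% CO2. Viability was read by CellTiter-Glo luminescence.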
(In general: qHTS replaces the single test concentration by a dilution series.)
With `CCCC1([C@H](O)C/C=C/[C@H]2[C@H](O)CC(=O)[C@@H]2CCCCCCC(=O)OC)CCC1`, the Potency entry is “inactive”.

`C=C1/C(=C/C=C2\CCC[C@]3(C)[C@@H]([C@H](C)/C=C/[C@H](O)C4CC4)CC[C@@H]23)C[C@@H](O)C[C@@H]1O`: the Potency entry was “inactive”.

In the case of `CCCCCCCCCCCCCCCC(=O)OC/C=C(C)/C=C/C=C(C)/C=C/C1=C(C)CCCC1(C)C`, the Potency result was “inactive”.

On to `Cc1ccc(C)c(NC(=O)[C@@H]2CCCN2S(=O)(=O)c2cccc3cccnc23)c1`, for which the Potency result was “inactive”.

For `CCN(CC)CCCS(=O)(=O)N[C@H](CCc1ccccc1)c1nc(Cc2ccc(Br)cc2)no1`, the Potency is 23.1 µM (active).

Take `COc1cc(O)cc(OC2OC(CO)C(O)C(O)C2O)c1` (centres undefined): the Potency entry is “inactive”.

Regarding `C/C(=C\CCC(C)C1=CCC2(C)OC3=C(CC12)C(=O)C(O)CC3)CO` (centres undefined), the Potency entry is “inactive”.

As to `C=C(C(=O)OC)[C@@H]1CC=C2C=CC(=O)[C@H](C)[C@@]2(C)C1`, the Potency result is “inactive”.

For `N#CC(CCCN1CCC(O)(c2ccc(Cl)cc2)CC1)(c1ccccc1)c1ccccc1`, the Potency is 20.6 µM (active).

With `CC1(C)C2CC[C@]3(C)[C@H](C(=O)C=C4[C@@H]5C[C@@](C)(C(=O)O)CC[C@]5(C)CC[C@]43C)[C@@]2(C)CC[C@@H]1O[C@H]1O[C@H](C(=O)O)[C@@H](O)[C@H](O)[C@H]1O[C@@H]1O[C@H](C(=O)O)[C@@H](O)[C@H](O)[C@H]1O` (some centres undefined), the Potency entry is “inactive”.

Turning to `CCn1c(=O)n([C@H]2CCCN(c3nccc(-c4cc5ccccc5o4)n3)C2)c2ccccc21`, the Potency entry was “inactive”.

In the case of `CCC(C)C(=O)O[C@H]1[C@@H](OC(=O)c2ccoc2)C[C@](C)(O)[C@]23OC(C)(C)[C@H](C[C@H](OC(=O)c4ccoc4)[C@]12COC(C)=O)[C@H]3OC(C)=O` (some centres undefined), the Potency entry was “inactive”.

As to `CC(C)(C)c1ccc(C(=O)Nc2cn3cc(-n4ccnc4)ccc3n2)cc1`, the Potency entry was “inactive”.

As to `Cc1cc(OCCCS(C)(=O)=O)cc(C)c1-c1cccc(COc2ccc(C3=CC(=O)NS3=O)cc2)c1` (centres undefined), the Potency entry is “inactive”.

Regarding `Cc1cc2c(N3CCCC3)nc(N3CCCC3)nc2n1C`, the Potency result was “inactive”.

With `O=C1C(Cc2ccc(O)cc2)N2C(=O)CCN(C(=O)NCc3ccccc3)C2CN1Cc1cccc2ccccc12` (centres undefined), the Potency result is “inactive”.

`COc1cc(C(N)=O)nc(-c2ccccn2)c1O`: the Potency entry is “inactive”.

In the case of `CCc1ccccc1OC[C@@H](O)CN[C@H]1CCCc2ccccc21`, the Potency is 20.6 µM (active).

For the molecule `CNCCN1CCC(c2cc(CN(C)C(=O)c3cccc(Oc4ccccc4)c3)ccn2)CC1`, the Potency result is “inactive”.

As to `O=C(Cn1cnnn1)N[C@@H]1C(=O)N2C(C(=O)O)=C(CSc3nncs3)CS[C@H]12`, the Potency result is “inactive”.

With `CN(C)c1ccnc2sc3c(=O)n(N4CCCCCC4)cnc3c12`, the Potency result was “inactive”.

In the case of `NC(=O)C[C@@H](N)C(=O)O`, the Potency entry is “inactive”.

Take `O=C1O[C@H]2[C@H](O)[C@@H]1OC(O)[C@H]2O` (some centres undefined): the Potency result was “inactive”.

For the molecule `Cc1ccccc1CNc1ncnc2c1ncn2[C@@H]1O[C@H](CO)[C@@H](O)[C@H]1O`, the Potency entry was “inactive”.

Take `C/C=C/C=C/C=C/C(=O)O[C@@H]1C=C2COC(=O)[C@]2(O)[C@@]2(C)CCCC(C)(C)[C@H]12`: the Potency result is “inactive”.

Consider `CCCCNc1ncc2c(-c3ccc(S(=O)(=O)N4CCOCC4)cc3)nn(C3CCC(O)CC3)c2n1` (centres undefined), for which the Potency is 7.31 µM (active).

With `C=C1/C(=C/C=C2\CCC[C@]3(C)[C@@H]([C@H](C)CC[C@@H](O)C(C)(C)O)CC[C@@H]23)C[C@@H](O)C[C@@H]1O`, the Potency entry is “inactive”.

Regarding `O=C(NCC(=O)N1CCCC1)Nc1ccc2cnccc2c1`, the Potency result was “inactive”.

For the molecule `C=C(NC(=O)C(=C)NC(=O)c1csc(C2=NC3c4csc(n4)C4NC(=O)c5csc(n5)C(C(C)(O)C(C)O)NC(=O)C5CSC(=N5)/C(=C/C)NC(=O)C(C(C)O)NC(=O)c5csc(n5)C3(CC2)NC(=O)C(C)NC(=O)C(=C)NC(=O)C(C)NC(=O)C(C(C)CC)NC2C=Cc3c(C(C)O)cc(nc3C2O)C(=O)OC4C)n1)C(N)=O` (centres undefined), the Potency entry is “inactive”.

Values taken from PubChem BioAssay (NCATS).
